The source of these data is the supplement of paper PMC6555819.

The subject of this assay is RXRa homodimer (NR concentration 180 nM). Kind of assay: PBM binding z-score (relative to random genomic background probes); higher = stronger binding; sequences stand for … in GC…GCGATTGACAGCGTAGAATGAAGG
The method in brief: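 Each nuclear receptor dimer, without ligand, was incubated for 1 h on custom Agilent 4×180K protein-binding microarrays. Binding was detected with antibodies against each partner (one per run), and scanned fluorescence was regression-normalized. The binding z-scores are referenced to random human genomic background probes.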
In turn, ATCTCTAGGTAAAGTCCAGTGAAAGATCGATAGA came in with a PBM binding z-score of -0.0378.

For the sequence AGAACGAGGGCAATGAGTTGATAGGACGGGTGGC, the PBM binding z-score came to 0.869.

For the sequence ATGTCTAGGTAAAAGTTCAGTGAATCCCGAGGAT, the PBM binding z-score came to 1.57.

ATACCAAGGGGATCGTGAGGTCGTTGATACTAAC came in with a PBM binding z-score of 0.933.

Take GCGACTGGGGCAAAGCAGGTTACCGTAAGGTTGG: the PBM binding z-score came out at 0.234.

The sequence ATAGCAAGGTGATCGTGAGGTCGTTGATACTAAC returned a PBM binding z-score of 1.31.

TCATATAGGTAAAAGGTGAAAGTCGGTGTGGTAA: the PBM binding z-score amounted to 2.96.

Regarding AGAATGAGGTTATGCGTAGATCAGGGAAGAAAGT, the PBM binding z-score was 1.99.

In turn, CGTACGAGGGCATGAGTTGATAGCAAATGCCGAT yielded a PBM binding z-score of 1.03.

TCTTGTAGATCAAGCAGGTTAAGCAAGCCTGAGT: the PBM binding z-score is 0.228.

Take AATACAGGCTCACTAGGCCAGAGTAGGTACGAAT: the PBM binding z-score was -0.169.

In turn, GGAACGAGGGCCAAGTTGATAGCATCTGTCGACG registered a PBM binding z-score of 0.105.

Turning to CCTAGTTGGTCAGGAGGACACACACCGGATATGA, the PBM binding z-score was 0.276.

Take GCTTACGGGTCAAAGGTTATAGCTTGAATAGAAT: the PBM binding z-score came out at 8.87.

TATACAGGGTCAAAGGCCCGAGTACGAATGTCGA gave a PBM binding z-score of 5.91.

Sequence TCTATAAGTTGAAGGGCAACCGACGAGTCCGTTT returned a PBM binding z-score of 1.01.

As to CCAGACAGGTGAGCAGGTAACTCAGCCTCGATTA, the PBM binding z-score was -0.115.

ACTAGCAGGCCAATTTTGGGTCACTCAAACAAAG registered a PBM binding z-score of 0.898.

Regarding CGTCCAAGTTCAAGGTCAGTGAAAGAGACTCGAA, the PBM binding z-score amounted to 3.82.

In the case of CGTCCAAGATCAAAGGTCAGTGAAGAGATGACGG, the PBM binding z-score came to 5.07.

As for CGTCAAAGTTCAAGGTAACGTAACAGAAAGCAGC, the PBM binding z-score was found to be 4.58.

With TGAATAAGGTTAAAGATCAGGGAACGTGGCGTCG, the PBM binding z-score was 3.39.

CGTCCAAGGTCAATGCTAGGTCAATGAAAGCATT yielded a PBM binding z-score of 5.18.

With TAGCCTAGGTCATTGGGCCACTATAGTACGCATC, the PBM binding z-score was 2.97.

As to GCACATAGGTAATACAAGGTGAAAGTCCGATTGT, the PBM binding z-score was found to be 0.869.

TCATATAGGTACAGGTGAAAGTCGAACGATATGA: the PBM binding z-score is 1.07.

CCTCGGAGGACAACAGGAGGCCAGAGCTGCCAGA: the PBM binding z-score was -0.394.

CCTGCTAGGTCAGGGTCAGCTAATCTACAGTATG: the PBM binding z-score came to 4.03.

Take GCAGAGAGGTGAAACGCAGGTAACTCAGGGTGGC: the PBM binding z-score amounted to 1.79.

Sequence CGAACTAGGTCAGTGACAGGACAGTGAATAGTAA had a PBM binding z-score of 1.34.

GCTTATGGGTCAAAGGTTATAGCATGAATAGAAT: the PBM binding z-score amounted to 9.21.

With CCTTACGGGTCACTCCGGGTTATAGCATCGGAGT, the PBM binding z-score stood at 4.73.

GGAACGAGGGCACGTTGATAGCAGAGTTTGATGG displayed a PBM binding z-score of 0.885.

On to GGAACGAGGGCAAAGTTGATATCATCTGTCGACG, for which the PBM binding z-score came to 1.96.

With ACTACTAGTTGAGACGAGGGCAACCGATAGGTTG, the PBM binding z-score amounted to 0.506.

Take CGTCCAAGGGCAAAGGTCAGTGAAGAGATGACGG: the PBM binding z-score came out at 6.15.

Consider ATATGTAGGTTAGCTGGGTTCATTCAGACTAGGC, for which the PBM binding z-score was found to be 2.38.

The sequence CCGAGTAGGTTATGGGTCATTCAGGCAACGGTGA returned a PBM binding z-score of 3.06.

In the case of GCTGCTAGGTCAGGGTGGTCAGCTAACGGGTACG, the PBM binding z-score was determined as 1.41.
